# CCT chaperon mod – High-Throughput Screening for Modulators of Cytosolic Chaperonin Activity; 360,000 compounds, 0.3% hits; activity change, % (concentration not given with the values), hits read low; purified chaperonin ATPase assay, HTRF ADP detection, 30 min; in the data active means activity change below about -30%
#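 ATPase activity: ADP formed was measured by HTRF Transcreener (665/615 nm ratio) after 30 min at 37 deg C with 10 uM ATP. Compounds screened at one 76 uM concentration against 40 or 20 nM TRiC in Tris pH 7.4/KCl/MgCl2/DTT buffer.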
# hERG WT inh – qHTS for Inhibitors of KCHN2 3.1: Wildtype qHTS | Voltage-gated inwardly rectifying potassium channel KCNH2 (Homo sapiens), Q12809 | U2OS, BacMam KCNH2, thallium flux FluxOr; hits give low values | activity change, % at 1.84 µM | 340,000 compounds, 0.37% hits;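 active means maximum activity change below -70%; inconclusive means maximum activity change between -70% and -50%; inactive means maximum activity change above -50%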
# Target sequence (Q12809 whole entry, looked up): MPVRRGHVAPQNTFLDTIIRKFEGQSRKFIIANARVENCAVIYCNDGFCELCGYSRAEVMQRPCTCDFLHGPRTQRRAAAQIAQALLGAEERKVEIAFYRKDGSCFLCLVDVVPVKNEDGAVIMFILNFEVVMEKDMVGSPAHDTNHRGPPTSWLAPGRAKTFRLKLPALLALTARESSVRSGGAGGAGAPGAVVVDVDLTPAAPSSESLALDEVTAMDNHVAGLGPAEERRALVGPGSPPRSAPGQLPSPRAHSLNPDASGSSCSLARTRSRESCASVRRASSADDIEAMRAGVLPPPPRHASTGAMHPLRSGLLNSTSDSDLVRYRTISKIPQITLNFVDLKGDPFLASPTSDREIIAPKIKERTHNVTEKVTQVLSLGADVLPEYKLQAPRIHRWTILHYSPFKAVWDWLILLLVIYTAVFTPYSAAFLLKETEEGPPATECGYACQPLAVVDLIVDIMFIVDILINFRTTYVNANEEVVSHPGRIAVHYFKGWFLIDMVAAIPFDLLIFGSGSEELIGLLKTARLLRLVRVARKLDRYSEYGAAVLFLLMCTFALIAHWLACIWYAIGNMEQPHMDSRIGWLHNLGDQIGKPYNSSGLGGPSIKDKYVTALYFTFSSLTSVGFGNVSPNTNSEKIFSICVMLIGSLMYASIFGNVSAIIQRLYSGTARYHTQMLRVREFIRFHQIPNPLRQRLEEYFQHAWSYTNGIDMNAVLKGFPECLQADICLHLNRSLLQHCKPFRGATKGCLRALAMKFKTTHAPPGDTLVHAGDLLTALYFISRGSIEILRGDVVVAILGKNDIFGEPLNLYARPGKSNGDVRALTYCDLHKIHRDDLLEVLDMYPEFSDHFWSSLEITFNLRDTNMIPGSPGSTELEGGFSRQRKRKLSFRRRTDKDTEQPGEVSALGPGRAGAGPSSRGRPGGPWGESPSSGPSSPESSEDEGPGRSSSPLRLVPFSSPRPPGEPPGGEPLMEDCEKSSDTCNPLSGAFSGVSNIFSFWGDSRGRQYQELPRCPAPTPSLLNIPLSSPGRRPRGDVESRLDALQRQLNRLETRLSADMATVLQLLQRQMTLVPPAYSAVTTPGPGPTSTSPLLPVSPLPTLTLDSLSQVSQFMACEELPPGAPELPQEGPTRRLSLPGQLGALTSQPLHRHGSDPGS
#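 U2OS cells transduced with wild-type KCNH2 virus are loaded with FluxOr dye for 45 min, and thallium flux is measured in kinetic reads before and after stimulation buffer. Rate constants are normalized to DMSO controls.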
# Mm-Cpn inhibitor – Inhibitors of TCP-1 ring complex (TRiC) of Methanococcus maripaludis (MmCpn): qHTS | purified Mm-Cpn ATPase, ADP Transcreener TR-FRET | Potency, µM (titrated, usually from 76.9 µM), actives largely listed as inhibitors | 330,000 compounds, 0.031% hits; active means well fitted inhibition curve with a large enough effect; inconclusive means small, poorly fitted or top-dose-only effect; further: nearly all actives have a fitted effect of over 80% in size
#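 Measured: ADP formation by purified Mm-CPN. Conditions: 25 nM protein, 10 uM ATP, Tris pH 7.4 with Mg2+, K+ and DTT, 37°C for 30 min. Detection: Transcreener HTRF after 30 min at room temperature.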
# Rango-impB inh – qHTS Assay for Inhibitors of Rango (Ran-regulated importin-beta cargo) - Importin beta complex formation. 340,000 compounds, 0.031% hits. Rango CFP/YFP FRET sensor + importin beta, 45 min. Potency, µM (doses to about 92.2 µM). AID 540263, 2011; further: nearly all actives have a fitted effect of over 15% in size
#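 FRET biosensor Rango (snurportin 1 IBB between N-terminal EYFP and C-terminal Cerulean), 50 nM in PBS/1 mM DTT/0.02% Tween-20/0.1% BSA, preincubated 5 min RT with compound; 0.125 microM importin beta added, 45 min RT, CFP/YFP FRET ratio read.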
# KCNH2 3.1 inh – qHTS for Inhibitors of KCHN2 3.1: Mutant qHTS; activity change, % (tested at about 1.8 µM); U2OS KCNH2 3.1, thallium flux FluxOr; hits give low values; 340,000 compounds, 0.95% hits; Potassium voltage-gated channel subfamily H member 2, brain isoform KCNH2 3.1 (human);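 active means maximum activity change below -70%; inconclusive means maximum activity change from -70% to -50%; inactive means maximum activity change above -50%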;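 further: thallium influx rate constant from kinetic fluorescence after stimulation buffer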
#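 We transduce U2OS cells with the mutant 3.1 virus, culture them overnight, load FluxOr with Red40 quencher for 45 min, then add stimulation buffer and read kinetically for 2 min to derive a normalized rate constant.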
# Rango release inh – qHTS Assay for Inhibitors of RanGTP induced Rango (Ran-regulated importin-beta cargo) - Importin beta complex dissociation; Potency, µM (titrated, usually from 46.1 µM); 340,000 compounds, 0.071% hits; Snurportin-1 (Homo sapiens) + GTP-binding nuclear protein Ran (Homo sapiens) + Importin …; Biochemical FRET Rango-importin beta, RanGTP-induced dissociation; further: nearly all actives have a fitted effect of over 45% in size
#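 Compounds preincubate 5 min with complex of recombinant Rango and importin beta in PBS with 1 mM DTT. Ran (0.6 uM) loaded with 2 mM GTP plus 0.2 uM RCC1 starts dissociation; FRET is recorded 45 min later.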
# A number is an active result; n = inactive; u = inconclusive; x = no result shown; ! = a repeat was not active; [ ] = another dose, or the depositor's remark. Hits are enriched below; roughly 1.4% of the tested compounds scored in any of these assays. Unless noted, the call rests on the fitted dose curve.
SMILES,CCT chaperon mod,hERG WT inh,Mm-Cpn inhibitor,Rango-impB inh,KCNH2 3.1 inh,Rango release inh
COc1cc(C)ccc1OCc1cc(C(=O)NC(c2ccccn2)C(F)(F)F)no1 (centres undefined),n,n,x,x,-87,x
Cc1ccc(N(CN2C(=O)C3C4CCC(C4)C3C2=O)C(=O)c2ccco2)cc1 (centres undefined),n,n,n,n,n,n
Cn1c(Cl)c(/C=N/OC(=O)C2CC2)c2ccccc21,n,n,n,n,-92,n
COc1cccc(/C=N/Nc2ccccc2C(=O)O)c1O,n,n,n,n,n,n
Cc1cc(C)nc(N2CCC(C(=O)NCc3ccccc3F)CC2)n1,n,n,n,n,n,n
COc1ccc(-c2nnc3n2N=C(C)CS3)cc1,n,n,n,n,n,n
CCc1ccccc1N(C)S(=O)(=O)c1ccc2[nH]cc(C(=O)N3CCc4ccccc43)c(=O)c2c1,n,n,n,n,-85,n
CCOC(=O)C1(Cc2ccccc2C)CCCN(C(=O)COC)C1 (centres undefined),n,n,n,n,-107,n
CCCCn1c(C)cc2c(c1=O)C1O[C@](c3ccsc3)(Cc3ccccc31)O2,x,x,n[15.4 µM],x,x,x
COCCOCC(=O)Nc1ccc(S(=O)(=O)Nc2cc(C)nc(C)n2)cc1,n,-107.7,n,n,n,n
Cc1[nH]c2ccc(C(=O)N3CCN(c4ccccc4Cl)CC3)cc2c1C,n,-78,n,n,n,n
N#CC(C#N)=Cc1c[nH]c(=O)c(C#N)c1Nc1ccccc1,n,n,x,u,n,u
Cc1cc(C)cc(NC(=S)N2CCC(NC(=O)C3CCCCC3)CC2)c1,n,n,n,n,n,n
CCC(=O)N1CCN(c2ccc(Cl)cc2NC(=O)Cc2ccc(Cl)cc2)CC1,n,n,n,n,-75,n
CN(CCCC(=O)N1CCCC(C(N)=O)C1)S(=O)(=O)c1ccc(F)cc1 (centres undefined),n,n,n,n,n,n
CCC(=NNS(=O)(=O)c1ccc(C)cc1)c1ccc(OC)c(C)c1,n,n,x,x,n,x
Cc1ccccc1-n1c(SCC(=O)N2CCOCC2)nc(O)c(Cc2ccccc2)c1=O,n,n,n,n,n,n
Cc1ccc(Cn2c(=N)n(CC(=O)c3ccccc3)c3ccccc32)cc1,n,n,n,n,n,n
O=C(CCS(=O)(=O)c1ccc(Br)cc1)NCc1ccc(F)cc1,-80,n,n,n,n,n
CC1CN(C(=O)CN2C(=O)NC3(CCCCCC3)C2=O)CC(C)O1 (centres undefined),n,n,n,n,-90,n
COc1ccc(C)cc1S(=O)(=O)NCCC1=CCCCC1,n,-257,n,n,n,n
O=C(CSc1nc2cc(Cl)ccc2c(=O)n1Cc1ccco1)Nc1ccc(S(=O)(=O)N2CCOCC2)cc1,n,n,u,u,-75,n
CCn1nnnc1SCC(=O)NC1Cc2ccccc2C1,n,n,n,n,n,n
Cc1nnc(SCC(=O)N2CCN(c3ccccc3F)CC2)n1C1CC1,-97,n,n,n,n,n
CC(C)C(C(=O)NCC1CCCO1)N(C(=O)CNS(=O)(=O)c1ccccc1)C1CCCCC1 (centres undefined),n,n,n,n,n,n
SMILES,CCT chaperon mod,hERG WT inh,Mm-Cpn inhibitor,Rango-impB inh,KCNH2 3.1 inh,Rango release inh
COc1cc(C2C(N3C(=O)c4ccccc4C3=O)C(=O)N2c2cccc(C)c2)cc(OC)c1OC (centres undefined),x,x,n,x,x,x
COC(=O)c1cccc(NC(=O)Cc2nc(-c3ccccc3)sc2-c2ccc(C)cc2)c1,n,n,50.1µM,n,n,n
O=C(COC(=O)Cc1ccc(Br)cc1)NCc1ccc(F)cc1,n,n,n,n,n,n
O=C(NCCCNC(=O)c1c(F)cccc1F)c1c(F)cccc1F,-78,n,n,n,n,n
Oc1ccc(Nc2nc(N3CCCC3)c3ccccc3n2)cc1,n,n,n,n,-87,n
COc1ccccc1Oc1nnnn1-c1ccc(C(N)=O)cc1,n,n,n,n,-85,n
O=[N+]([O-])c1ccccc1N/N=C/c1ccc2c(c1)OCO2,n,n,n,u,n,n
CSc1ccc(C2=CC(=O)C[C@H](c3ccc(F)cc3)C2)cc1,-39,n,n,n,n,n
O=C(Cc1ccc(Br)cc1)NCc1ccccc1,n,-300,n,n,n,n
O=S(=O)(Nc1nccs1)c1ccc(NS(=O)(=O)c2c(F)cc(F)c(Cl)c2F)cc1,n,-105,n,n,n,n
CCCc1cc(=O)c2ccc(OC/C(C)=N/O)cc2o1,n,n,n,n,n,n
NC(=O)c1nsc(C(=O)N(c2cccc(F)c2)C(C(=O)NCC2CCCO2)c2cccs2)c1N (centres undefined),n,n,n,n,n,n
O=C(Cc1cccs1)N1CCN(S(=O)(=O)c2ccc(Cl)c(C(F)(F)F)c2)CC1,-69,n,n,n,n,n
Fc1ccc(C2=Nc3cccc4cccc(c34)N2)cc1,n,n,n,n,n,n
Cc1noc(C)c1S(=O)(=O)N(C)C[C@H]1Oc2c(NC(=O)Nc3ccccc3)cccc2C(=O)N([C@H](C)CO)C[C@@H]1C,n,-124,n,n,n,n
N#Cc1c(Cl)c(Cl)c2nnc(-c3ccc(Br)cc3)n2c1Cl,x,x,n,x,x,x
COc1cc2ncnc(NCCCN3CCOCC3)c2cc1OC,n,n,n,n,-79,n
O=C(O)c1cc(Cl)c2c(c1)OCO2,-61,n,n,n,n,n
CCOc1ccc2nc(NC(=O)c3cccc(-c4cc5ccccc5oc4=O)c3)sc2c1,n,n,n,n,n,n
C[N+]1=C(/C=C/Nc2ccccc2Cl)C(C)(C)c2ccccc21,n,-80,n,u,n,n
COc1ccc(-c2csc3nc(C(C)(C)C)oc(=O)c23)cc1OC,n,n,n,n,n,n

# Bioassay records: PubChem, National Center for Advancing Translational Sciences (NCATS)
